Measured values: PubChem BioAssay AID652256 (National Center for Advancing Translational Sciences (NCATS), 2013)
This is one part of the list. Activity calls are given as the source filed them.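 How the source made its calls: active means a half-inhibiting concentration could be measured and was below 100 µM; inactive means the rest.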

Tested on: Thioredoxin reductase 1 (TXNRD1), rat
Assay: qHTS Assay for Inhibitors of Mammalian Selenoprotein Thioredoxin Reductase 1 (TrxR1): DTNB Assay
Details: purified TrxR1, DTNB reduction, A412
From the text: The selenoprotein thioredoxin reductase (TrxR; EC 1.8.1.9) is a FAD containing homodimeric pyridine nucleotide-disulfide oxidoreductase with many cellular roles. Together with NADPH and its prime substrate thioredoxin (Trx), the enzyme forms the core of the Trx system. The mammalian Trx system exerts a wide spectrum of functions including redox regulation, antioxidant defense, regulation of transcription factors as well as support of cell growth and replication. Many of these functions involve the reduction of Trx, which may subsequently reduce a number of different substrates including ribonucleotide reductase, peroxiredoxins or NFkB. Mammalian TrxR itself also has a broad substrate specificity, reducing both protein and non-protein substrates, including low molecular weight compounds such as dehydroascorbate, lipoic acid, ubiquinone, and juglone. In addition, several drugs in clinical use for anticancer treatment are indeed known to target TrxR1. This orthogonal DTNB assay seeks to further characterize cherry picks. […]
15 nM TrxR1 is reduced by 250 microM NADPH in TE buffer [50 mM Tris-HCl (pH 7.5), 2 mM EDTA] in a 96-well microtiter plate. […] During compound incubation, NADPH consumption is followed by the decrease in absorbance at 340 nm using a VersaMax microplate reader (Molecular Devices) to determine substrate potential of the compound. […]

## COc1ccc(-c2nc(CS(=O)CC(=O)N3CCC4(CC3)OCCO4)c(C)o2)cc1 (stereo unspecified)
  Potency: 1.46 µM (active)
